LASV entry inh: blocks Lassa virus binding to or entry into cells | Lassa virus pseudotype entry inhibition, cell reporter | AID 540256 | Potency, µM (titrated, usually from 37.9 µM), for the others: top-dose activity change, negative = inhibition, usual class: inhibitors | 300,000 tested, 1.2% active; calls by dose curve; tested in HEK293 cells; further: potency means the concentration at half of the fitted maximal effect; on the % scale 0 is the no-effect control and ±100 the full control effect; nearly all actives have a fitted effect of over 50% in size
Shiga toxin inh: blocks Shiga toxin action in Vero cells. Vero cells, Shiga toxin protein synthesis inhibition reporter. inhibition, % at 38.7 µM. 290,000 tested, 9.2% active; in the data active means inhibition mostly above about 28%, no sharp cut-off; inactive means mostly below about 43%; further: 0% is about no effect
Cycloheximide cs: affects cycloheximide protein synthesis inhibition readout, counter-screen; cell reporter, cycloheximide protein synthesis inhibition counterscreen; AID 2314; 300,000 tested, 12% active; max response, %; in the data active means max response mostly above about 13%, no sharp cut-off; inactive means mostly below about 14%; further: read at 38.3 µM for the half of the compounds with a filed dose; 0% is about no effect
Marburg entry inh: inhibitors of Marburg virus binding or cell entry. Marburg virus pseudotyped entry inhibition, cell reporter. 300,000 tested, 1.8% active. Potency, µM (top dose mostly 37.8 µM), for inactives: at the top dose activity change, negative = inhibition, usual class: inhibitors; calls by dose curve; tested in HEK293 cells; further: potency means the concentration at half of the fitted maximal effect; on the % scale 0 is the no-effect control and ±100 the full control effect
Numbers without * were called inactive; ? = inconclusive; . = no result shown; [ ] = another dose, or the depositor's remark. An excerpt weighted towards active compounds, which were near 12% of everything screened.

SMILES	LASV entry inh	Shiga toxin inh	Cycloheximide cs	Marburg entry inh
COC(=O)CN1C(=O)Nc2ccc(Br)cc2C1c1ccccc1Cl (stereo not given)	9%	-17	1	?
COc1ccc(C2=NNC(c3cccs3)=Nc3ccc(OC)cc32)cc1	1%	70*	31*	3%
C/C(=N/NC(=O)CNC(=O)c1ccc2c(c1)OCO2)c1ccc2c(c1)CCCC2	3%	-11	7	?
CN(C)c1ccc(C(=O)NC2(N3CCC3=O)CCCC2)cc1	6%[46.1 µM]	27	22*	19%[46.1 µM]
Cc1noc(C)c1-c1nc(CSc2ccccc2)no1	11%[46.1 µM]	29	21*	8%[46.1 µM]
CC(C(=O)N1CCCCCC1)c1ccc([N+](=O)[O-])cc1 (stereo not given)	.	-11	1	.
Cc1ccccc1NC(=O)CC1SCCNC1=O (stereo not given)	-19%	15	0	14%
Cc1cc(=O)[nH]c2nnc(SCc3ccc(Cl)c(Cl)c3)n12	-11%[46.1 µM]	.	.	.
Oc1ccc(/C=N\Nc2nncc(-c3ccccc3)n2)cc1	.	51*	23*	.
Cc1ccc(C(=O)O/N=C(\N)c2ccccn2)c(Cl)c1	.	.	-11	.
O=C(NCc1ccco1)C(=O)c1c[nH]c2ccccc12	.	54*	31*	.
Oc1ccc(-c2csc(Nc3cccc4ccccc34)n2)cc1O	-18%[46.1 µM]	11	8	29%[46.1 µM]
Oc1ccccc1OCCOc1ccccc1OCCOc1ccccc1O	-9%	41	9.8*	-15%[46.1 µM]
Cc1ccc(NC(=O)CSCc2ccc(F)cc2)cc1	-5%	76*	51*	?
CSc1nc2sc3c(c2c(=O)n1C)CCC(C)C3 (stereo not given)	-11%	11	22*	18%
Cc1ccc(NC(=O)COC(=O)[C@@H]2CC(O)CN2S(=O)(=O)c2ccc3c(c2)OCCO3)cc1 (stereo not given in full)	22%	.	.	?
CCCCNC(=S)Nc1ccc(-c2nc3ccc(C)cc3s2)cc1	?	51*	65*	?
O=C1/C(=C/c2ccncc2)Oc2cc(OS(=O)(=O)c3ccccc3)ccc21	.	23	4	.
Cc1cccn2c(=O)c3cc(C(=O)N4COCC4(C)C)n(Cc4ccccc4)c3nc12	6%	.	.	12%[46.1 µM]
Cc1cc(N/N=C(/CCC(=O)O)C(=O)O)nc2ccccc12	-12%	-1	-2	1%[46.1 µM]
CCOc1ccccc1CN(CCc1ccc2c(c1)OCO2)Cc1cc(OC)c(OC)cc1OC	?	.	.	10µM*
CC(C)[C@@H]1COC(c2cccc(C3=N[C@H](C(C)C)CO3)n2)=N1	.	-7	-4	.
Cc1c(CNCCc2ccccc2Cl)c(C(=O)O)c(C)n1-c1ccccc1	.	32	17*	.
COc1cc(C=O)ccc1OC(=O)Nc1ccccc1	1%	.	.	?
O=C1Cc2ccccc2C(=O)N1c1ccccc1	5%	-1	-5	0%
SMILES	LASV entry inh	Shiga toxin inh	Cycloheximide cs	Marburg entry inh
O=C(CC1C(=O)NCCN1Cc1cccc(F)c1F)NCCCC1CCCC1 (stereo not given)	.	20	1	.
CN1C(=O)/C(=C\c2ccc(N(C)C)cc2)OC1=S	19%[46.1 µM]	1	12*	9%[46.1 µM]
CN1CCc2c(OCC(=O)N3CCCc4ccccc43)cccc2C1=O	?	-2	-2	3.2µM*
CCCn1cnc2cc(NCc3ccc(Br)cc3)ccc21	?	64*	29*	?
Cc1ccccc1CN(c1ccc(C(=O)NCCC2=CCCCC2)cc1)S(C)(=O)=O	16µM*	-24	-2	?
Cc1cccc(NC(=S)NC(=O)c2ccco2)n1	?	35	16*	18%
CCOc1ccc(/C=N/n2c(C)nc3ccccc3c2=O)cc1	.	-5	-2	.
Nc1nc(-c2ccc(F)cc2)cs1	6%	38	16	1%[46.1 µM]
COc1cc(OC)cc(C(=O)Nc2ccc(N(C)C)c3ccccc23)c1	.	-15	1	.
Cc1ccc2nc(-c3ccc(NC(=O)CN(c4ccccc4C)S(C)(=O)=O)cc3)sc2c1	?	95*	61*	?
Cc1c(C(=O)OC(C)C)[nH]c2c1C(=O)CCC2	11%	19	12	7%
O=C(NCCc1csc(-c2ccccc2)n1)c1ccco1	.	41	13	.
CC/C(C)=N/Oc1nc(C)cc(C)n1	.	-11	-1	.
C=CCc1ccc(O)c(-c2ccc(O)c(CC=C)c2)c1	.	27	5	.
COc1ccc(-c2nc(CN3CCC(C(=O)NCc4ccc(F)cc4)CC3)c(C)o2)cc1OC	-11%[46.1 µM]	.	.	12%[46.1 µM]
COc1ccc(N(CC(C)C)S(=O)(=O)c2nnc(NC(=O)c3ccco3)s2)cc1	-23%[46.1 µM]	-4	-5	.
Cc1ccc(C(=O)OCC(=O)NC2CC2)s1	-24%[46.1 µM]	.	.	?
C=CCn1c(C)cc(C(=O)COc2ccc(C)nc2[N+](=O)[O-])c1C	?	98*	75*	?
Cc1cccc(N2CCN(C(=O)c3ccc(S(=O)(=O)N(C)c4ccccc4)cc3)CC2)c1C	4.5µM*	.	.	?
COCCNC(=O)COc1ccc(Br)cc1Cl	12%	42	33*	17%
COc1cccc(CNC(=O)Cn2nc(C)c3sc4ccccc4c3c2=O)c1OC	2%[46.1 µM]	.	.	-2%[46.1 µM]
Cc1nn(C)cc1C(=O)Nc1ccc2c(c1)OCCO2	12%	71*	43*	-28%[46.1 µM]
CCCCC(=O)Nc1ccc(NC(=O)C(C)C)cn1	19%	73*	26*	29%
Clc1ccc(-c2nc(C3CCCCC3)no2)cc1	14%	89*	32*	18%[46.1 µM]
Nc1nc(N)nc(-c2ccc(Oc3ccccc3)cc2)n1	3%	26	28	-3%
SMILES	LASV entry inh	Shiga toxin inh	Cycloheximide cs	Marburg entry inh
CCOC(=O)c1ccc(NC(=O)NC(C)C2CCCO2)cc1 (stereo not given)	9%	36	12*	?
Cc1ccc(CN2CCN(/N=C/c3ccc(C)s3)CC2)cc1	10%	-14	-3	?
COc1ccccc1-c1ccc(SCc2ccc(F)cc2)nn1	31%[46.1 µM]	65*	39*	?
CCCCC(=O)Nc1nnc(SCC(=O)Nc2ccc(OC)cc2)s1	13%	93*	41*	4%
CN(C)CCCN(C(=O)c1nc2ccccc2s1)c1nc2ccc(F)cc2s1	-2%	.	.	-1%[46.1 µM]
CC(=O)Oc1cccc(N2C(=O)c3ccc(C(=O)Nc4c[nH]c(=O)[nH]c4=O)cc3C2=O)c1	19%[46.1 µM]	-6	-3	24%[46.1 µM]
COc1ccc(-c2nc3ccccn3c2C=O)cc1	?	70*	45*	?
COc1cccc(-c2csc(N3CCN(C(=S)Nc4ccccc4C)CC3)n2)c1	.	49*	18*	.
COc1ccc(-c2nc3ccccc3o2)cc1NC(=O)c1cccc2c(Cl)cccc12	21%[46.1 µM]	.	.	6%[46.1 µM]
Nc1nc(N2CCN(C(=O)c3ccco3)CC2)nc2ccc(Br)cc12	?	50*	25*	?
COc1ccc(/C=N\NC(=O)c2ccccc2OC)cc1COc1c(F)c(F)c(F)c(F)c1F	-22%	19	12*	?
COc1ccc(-c2noc(C3CCCN(C(=O)Nc4ccccc4F)C3)n2)cc1 (stereo not given)	?	24	38*	?
O=C(O)c1ccccc1C(=O)Nc1ccc(-n2ccc(C(F)(F)F)n2)cc1	13%[46.1 µM]	2	-2	4%[46.1 µM]
COc1ccc(NC(=O)/C=C/c2cccc(F)c2)cn1	-10%	72*	43*	?
